D2 antag: D2 dopamine receptor (human) antagonism; P14416; HEK293 TREx D2 cells, calcium flux, dopamine EC80; inhibition, % at 10 µM; 2% of 340,000 active; in the data active = inhibition above about 30%; inactive = below that, where a call was filed; note: 0% is about no effect
Target sequence (P14416 whole entry, looked up): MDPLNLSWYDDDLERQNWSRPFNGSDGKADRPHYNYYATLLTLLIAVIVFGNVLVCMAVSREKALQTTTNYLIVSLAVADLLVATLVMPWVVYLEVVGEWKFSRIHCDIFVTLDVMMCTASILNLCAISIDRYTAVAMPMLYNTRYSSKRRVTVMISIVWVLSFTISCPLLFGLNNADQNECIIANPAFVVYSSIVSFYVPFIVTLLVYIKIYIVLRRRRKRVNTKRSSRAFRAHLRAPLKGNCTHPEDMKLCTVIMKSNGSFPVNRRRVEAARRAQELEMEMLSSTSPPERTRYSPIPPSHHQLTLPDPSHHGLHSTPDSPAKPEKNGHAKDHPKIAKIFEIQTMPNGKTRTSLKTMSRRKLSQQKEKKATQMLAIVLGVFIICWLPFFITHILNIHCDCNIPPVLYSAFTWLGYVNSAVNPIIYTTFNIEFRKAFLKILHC
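Antagonism is scored as inhibition of an EC80 dopamine-evoked calcium signal in a force-coupled, tetracycline-inducible HEK293 T-REx D2 line, with compound present 180 s before agonist.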
D2 PAM-1: potentiates the human D2 dopamine receptor allosterically; P14416; DiscoveRx D2 beta-arrestin cells, luminescence, 90 min; 100% = 57 uM dopamine signal; potentiation, % (concentration not given with the values); 0.23% of 360,000 active; AID 624464; in the data active = potentiation above about 50%
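D2 cells co-treated with compound plus 50 nM dopamine (EC20) for 90 min at 37 deg C to detect potentiation. Beta-arrestin recruitment was read as enzyme-fragment luminescence after 1 h at ambient temperature. Full response was set by 57 uM dopamine.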
D2 PAM-2: positive allosteric modulators of human D2 dopamine receptor. HEK293 T-REx D2, calcium flux, EC20 dopamine potentiation. potentiation, % at 10 µM. P14416. 0.34% of 340,000 active;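 active = potentiation over 3 SD above the plate norm, cut at about 30% in these data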; note: 0% is about no effect
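Primary screen. Calcium kinetics in induced HEK293 T-REx D2 cells: compound pre-addition 180 s, EC20 dopamine, 180 s more.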
D2 ag-1: agonists of human D2 dopamine receptor (beta-arrestin); P14416; DiscoveRx PathHunter D2 beta-arrestin, luminescence, 90 min; 100% = 57 uM dopamine signal; activation, % (no concentration beside the values); 0.084% of 360,000 active; AID 624465; in the data active = activation above about 40%
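Agonist mode: compounds alone added to overnight-plated D2 PathHunter cells for 90 min at 37 C, with 57 uM final dopamine (EC100) defining full response. Beta-arrestin recruitment detected by chemiluminescent reagent, read after 1 h at ambient temperature.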
D2 ag-2: agonists of human D2 dopamine receptor; 0.53% of 340,000 active; P14416; HEK293 T-REx D2 cells, calcium flux agonist mode; activation, % at 2 µM;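 active = activation over 3 SD above normal in the single-dose calcium agonist read, cut at about 30% in these data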; note: 0% is about no effect
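Agonism is scored from calcium flux in a force-coupled, inducible HEK293 cell line expressing D2, read kinetically for 180 s after compound addition against dopamine controls.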
Starred values were filed as active, the others as inactive. A selection: hits, their analogues and other compounds. The true share with any hit is near 2.4%.

COc1ccc(C(C)=O)cc1COC(=O)Cc1n[nH]c(=O)c2ccccc12 was read as D2 antag 33*, D2 PAM-1 -3, D2 PAM-2 5, D2 ag-1 -3 and D2 ag-2 0.
Screening CCOc1ccccc1OCCN1CCCC1 returned D2 antag -3, D2 PAM-1 -65, D2 PAM-2 -1, D2 ag-1 -2 and D2 ag-2 1.
Screening O=C(O)/C(=C\c1cccc(F)c1)c1ccc(S(=O)(=O)N2CCCCC2)s1 returned D2 antag -11, D2 PAM-1 10, D2 PAM-2 6, D2 ag-1 -6 and D2 ag-2 -1.
Screening C=CCN1C(=O)CN=C1Nc1ccc(F)cc1 returned D2 antag 54*, D2 PAM-1 -5, D2 PAM-2 -33, D2 ag-1 0 and D2 ag-2 1.
Screening CCCCOc1ccc(C(=O)N2CCN(c3ccc(N4CCOCC4)nn3)CC2)cc1 returned D2 antag 1, D2 PAM-1 0, D2 PAM-2 -3, D2 ag-1 2 and D2 ag-2 -1.
Screening CC(=O)Nc1ccc(NC(=O)C2CCN(S(=O)(=O)c3cccc4nonc34)CC2)cc1 returned D2 antag 10, D2 PAM-1 -1, D2 PAM-2 21, D2 ag-1 2 and D2 ag-2 0.
CC(C)CC(=O)N1CCN(Cc2cccc(F)c2)CC1 was read as D2 antag -10, D2 PAM-1 -5, D2 PAM-2 0, D2 ag-1 4 and D2 ag-2 16.
COc1ccc(N=Cc2ccccc2O)cc1 was read as D2 PAM-1 -2 and D2 ag-1 -2.
For O=S(=O)(Cc1ccc(Cl)cc1)c1ccccc1-c1nnc(-c2ccccc2)o1 the results were D2 antag 55*, D2 PAM-1 10, D2 PAM-2 8, D2 ag-1 1 and D2 ag-2 1.
For CC1(c2ccc3c(c2)OCCO3)NC(=O)N(CC(=O)Nc2ccccc2F)C1=O (stereo not drawn) the results were D2 antag -8, D2 PAM-1 -8, D2 PAM-2 8, D2 ag-1 9 and D2 ag-2 1.
`CC1CCCCC1Nc1ncnc2sccc12` (stereo not drawn) gave D2 antag 36*, D2 PAM-1 -6, D2 PAM-2 14, D2 ag-1 6 and D2 ag-2 0.
For COc1ccc(CCNC(=O)c2noc3c2CCCC3)cc1OC the results were D2 antag 42*, D2 PAM-1 -13, D2 PAM-2 2, D2 ag-1 -1 and D2 ag-2 0.
Cc1cccc(C(=O)OCC(=O)NN2C(=O)NC3(CCC(C)CC3)C2=O)c1O (stereo not drawn) was read as D2 antag 31*, D2 PAM-1 6, D2 PAM-2 6, D2 ag-1 0 and D2 ag-2 0.
O=C(Nc1cccc(-c2ccc(N3CCOCC3)nn2)c1)c1ccc(Cl)cc1 was read as D2 antag 31*, D2 PAM-1 20, D2 PAM-2 -15, D2 ag-1 1 and D2 ag-2 0.
For O=C(NCCCN1CCOCC1)c1ccc2c(=O)n(Cc3ccc(Cl)cc3)c(=S)[nH]c2c1 the results were D2 PAM-1 -9 and D2 ag-1 -2.
Cc1ccc(NC(=O)CC2S/C(=N/N=C/c3ccco3)NC2=O)cc1Cl (stereo not drawn) was read as D2 antag 33*, D2 PAM-1 -9, D2 PAM-2 -2, D2 ag-1 0 and D2 ag-2 1.
For CCOC(=O)c1c(C)n(C)c2ccc(OC)c(NC(=O)CN3CCSCC3)c12 the results were D2 antag -12, D2 PAM-1 -8, D2 PAM-2 1, D2 ag-1 -4 and D2 ag-2 0.
Screening CC(C)c1ccc(Nc2nc3ccc(C(=O)c4ccccc4)cc3n3cnnc23)cc1 returned D2 PAM-2 3 and D2 ag-2 -1.
For COc1cc2ccccc2cc1C(=O)N/N=C/c1cccs1 the results were D2 PAM-1 -39 and D2 ag-1 -3.
Screening COc1ccc(NC(=O)COC(=O)Cn2cnc3ccccc3c2=O)cc1OC returned D2 antag -11, D2 PAM-1 -6, D2 PAM-2 0, D2 ag-1 -2 and D2 ag-2 1.
For COc1cc(NC(=S)N2CCN(c3ccccn3)CC2)c(OC)cc1Cl the results were D2 antag 12, D2 PAM-1 -4, D2 PAM-2 -9, D2 ag-1 7 and D2 ag-2 34*.

Screens deposited in PubChem by National Center for Advancing Translational Sciences (NCATS).
